Compound activity as filed in PubChem.
Hits are enriched below; roughly 11% of the tested compounds scored in any of these assays.
AMA1-RON2 inh – inhibitors of Plasmodium falciparum AMA1-RON2 interaction. 360,000 tested, 0.2% active. AlphaScreen AMA1-biotinylated RON2 peptide binding. Potency, µM (doses to about 58.2 µM), inactives show at the top dose activity change, negative = inhibition, most hits filed as inhibitors. AID 720542;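 further: 0% = vehicle wells and -100% = peptide control; nearly all actives have a fitted effect of over 45% in size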
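AMA1 (3D7) with his tag at 25 nM final met compounds first, then biotinylated RON2 peptide at 25 nM; detection used donor plus acceptor beads, 10 µg/mL apiece, read by AlphaScreen after 30 min at room temperature.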
Pf growth 48h – P. falciparum growth inhibition at 48 hours (one generation) | P. falciparum luciferase growth in erythrocytes, 48 h | Potency, µM (doses to about 28.7 µM), for inactives: at the top dose activity change, negative = inhibition, most hits filed as inhibitors | 310,000 tested, 5.9% active
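Read-out is firefly luciferase luminescence from an integrated reporter in P. falciparum, so falling signal marks reduced parasite growth. Infected erythrocytes were at 2% hematocrit and 0.1% parasitemia (final) in Albumax-supplemented RPMI 1640.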
Pf growth 96h – inhibits malaria parasite growth, 96 h; Potency, µM (top dose mostly 28.7 µM), for the others: at the highest dose activity change, negative = inhibition, usual class: inhibitors; AID 504834; 320,000 tested, 6.9% active; P. falciparum luciferase reporter growth, 96 h
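Compounds incubated with erythrocytes infected by luciferase-expressing P. falciparum (2% hematocrit, 0.05% parasitemia final) for 96 hours, 37 C in 5% CO2. Growth inhibition scored as decreased luciferase luminescence.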
HCV inh – inhibitors of hepatitis C virus infection; Huh7.5.1 HCVcc-Cre infection, luciferase reporter, 44 h; Potency, µM (highest dose often 41.8 µM), inactives show top-dose activity change, negative = inhibition, actives largely listed as inhibitors; 340,000 tested, 3.4% active; AID 651820
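Seed cells (1,000/well) for 4 h; treat with compound and infect with HCVcc-Cre, moi about 0.5. Incubate 44 h, then detect luciferase activity.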
The depositor's hits bear a star; u = inconclusive; x = not tested or not shown; [ ] = another dose, or the depositor's remark. The call rests on the fitted dose curve; in most records, active means well fitted curve in the direction sought with a large enough effect; inconclusive means small, poorly fitted or top-dose-only effect, or another doubt; inactive means no such curve, though single readings can be large; an effect the other way counts as inactive or inconclusive. Unless noted, on the % scale 0 is the no-effect control and ±100 the full control effect; potency means the concentration at half of the fitted maximal effect.

SMILES | AMA1-RON2 inh | Pf growth 48h | Pf growth 96h | HCV inh
Cn1c(=O)c2c(nc(NCC(O)CO)n2CCc2ccccc2)n(C)c1=O (stereo unspecified) | 5% | -2% | u | 7%
CCOc1cc2c(cc1OCC)-n1cccc1C(c1ccc(OC)c(OC)c1)NC2 (stereo unspecified) | 0% | u | 0% | u
COc1ccccc1-c1cccc([C@@H]2C[C@H]3[C@@H](CN2)CON3C)c1 | 0% | x | x | -9%[8.37 µM]
Cn1nnnc1SCC(=O)NC1CCCc2ccccc21 (stereo unspecified) | 12% | u | 1% | 17%
O=C(C[n+]1ccc(-c2cc(C(=O)Nc3cccc(C(F)(F)F)c3)c3ccccc3n2)cc1)c1cccc([N+](=O)[O-])c1 | u | u | 3.3µM* | 13µM*
Cc1cc(C)cc(N2C(=O)CN(Cc3ccccc3)C2=S)c1 | -7% | 15µM* | 4.7µM* | 0%
CCCC(=O)Nc1nc(C)c(-c2csc(Nc3cc(OC)ccc3OC)n2)s1 | 29% | u | u | u
CCN(CC)CCNC(=O)c1ccccc1C(=O)c1ncc[nH]1 | 21% | -14% | 1.7µM* | 17%
COc1ccc(CN2CC(=O)N(c3ccc(C)cc3C)C2=S)cc1OC | -2% | u | u | -15%
Cc1ccc(C(=O)C[n+]2cc(-c3ccc(C)cc3)n3c2CCCCC3)cc1 | -1% | 0.41µM* | 0.41µM* | u
Clc1ccc([C@H](Cn2ccnc2)OCc2c(Cl)cccc2Cl)c(Cl)c1 | x | 6.4µM* | 2µM* | x
COCCNC(=O)c1c(N)n(-c2cccc(C)c2)c2nc3ccccc3nc12 | 34% | u | u | 11µM*
Cc1cc(O)c2c(c1)OC(C)(C)C1=C2CC(C)CC1 (stereo unspecified) | -11% | 6.6µM* | 9% | 13µM*
CCNC(=O)NC(=O)C(C)OC(=O)c1c(C)nn(Cc2ccccc2)c1Cl (stereo unspecified) | 9% | 13µM* | u | 12%
O=C(CSc1nc(Cc2ccccc2)nc2ccccc12)c1ccc2c(c1)OCCO2 | 22% | 9.3µM* | u | u
CC1CC(C)CN(C(=O)/C=C/c2ccc(S(=O)(=O)N3CCOCC3)cc2)C1 (stereo unspecified) | 6% | 9.3µM* | 5.2µM* | -9%
CC(C)Oc1ccc2c(c1)OC(c1ccccc1)(C(F)(F)F)NC2=O (stereo unspecified) | -8% | 0.83µM* | 0.19µM* | -4%
CN(C)c1ccc(/C=C/c2ccc3ccccc3[n+]2C)cc1 | u | 0.83µM* | u | 0.89µM*
CN1CCc2c(c3c(n2C)CCN(C)C3c2ccc(F)cc2)C1c1ccc(F)cc1 (stereo unspecified) | 9% | u | x | 0%
O=C(Cc1ccccc1)Nc1cccc(C(=O)O)c1O | -16% | 20% | -4% | 17%
CC1(C)Cc2cccc(Oc3ccc(S(=O)(=O)N4CCCC4)cn3)c2O1 | -3% | 12µM* | u | u
CN(C)c1ccc(P(=O)(OCc2ccccc2)C(O)c2ccccc2)cc1 (stereo unspecified) | -9% | 10µM* | 2.3µM* | 8%
CN(Cc1cccc(F)c1)C(=O)c1cc(S(=O)(=O)N2CCOCC2)ccc1N1CCCC1 | 4% | u | u | 19%
Cn1nc(C(F)(F)F)c2cc(NC(=O)OCc3ccc(F)cc3)sc21 | -14% | -31% | u | 10µM*
CN1CCc2c(sc(NC(=O)c3ccc(S(=O)(=O)N4CCCCCC4)cc3)c2C(N)=O)C1 | -24% | u | u | u
SMILES | AMA1-RON2 inh | Pf growth 48h | Pf growth 96h | HCV inh
O=C(Nc1ccc(F)cc1)C1CCCN(S(=O)(=O)c2cccc3nonc23)C1 (stereo unspecified) | -5% | -20% | 3.7µM* | 2%
O=C(NCc1cccc(OC(F)(F)F)c1)C1CCC(=O)N(Cc2cccc(F)c2)C1 (stereo unspecified) | -7% | -12% | u | -8%
COC(=O)C1=C(c2ccccc2OCc2ccccc2)C[C@@H]2CC[C@H]1N2C(=O)NCc1ccc(F)cc1 | -7% | 9.3µM* | u | 7.1µM*
COc1ccc2cc(C(=O)C3CCCN(Cc4cccc(C)n4)C3)ccc2c1 (stereo unspecified) | -26% | 0.66µM* | u | u
O=C(C1=NNC2C(=O)N(c3ccccc3)C(=O)C12)c1nc(Cl)ccc1Cl (stereo unspecified) | 7% | 9% | 3% | 18%
Cc1nc(Cl)c(C(=O)NC(C)(C)C)c(C)c1Cl | 3% | 11% | -4% | 30%
O=C(NCCC(=O)N1CCCC1)c1ccccc1Cl | -2% | 24% | 32% | 12%
COc1ccccc1NC(=O)c1ccc(NC(=O)c2ccco2)cc1 | 5% | u | -1% | -11%
COC(=O)C1=C(c2ccc(-c3ccccc3)c(F)c2)C[C@@H]2CC[C@H]1N2C(=O)N1CCCC1 | -20% | 15µM* | u | 2.8µM*
Cn1c(=O)oc2cc(S(=O)(=O)NCCC(=O)N3CCN(c4ccccc4)CC3)ccc21 | 0% | u | 13µM* | 4%
CN(CC(=O)Nc1ccccc1Br)C(=O)CNC(=O)Cc1cccc2ccccc12 | 7% | 11% | 31% | x
CN(C)CCNc1nc2sc3c(c2c(=O)n1-c1ccccc1)CCCCC3 | -3% | -18% | -27% | -56%
COc1cccc(NC(=O)C(c2ccccc2)N2CCN(CC(=O)N3CCOCC3)CC2)c1 (stereo unspecified) | 8% | u | u | 0%
CN1CCN(C(=O)CN(C)S(=O)(=O)c2ccc3ccccc3c2)CC1 | 9% | u | 44% | -6%
CCc1nc(SCC(=O)c2ccc3c(c2)OCCO3)c2ccccc2n1 | 43% | u | 10µM* | 8.9µM*
CCOc1ccccc1NC(=O)COC(=O)c1cnc(C)cn1 | 3% | 13% | 15% | 8%
NNC(=O)CNC(=O)CNS(=O)(=O)c1ccccc1 | -1% | 0% | 35% | 14%
O=S(=O)(c1cccc2nonc12)N1CCN(c2ccccc2F)CC1 | 7% | -10% | 26% | -19%
COc1ccc(OC)c(-n2c(C)ccc2-c2ccc(S(C)(=O)=O)cc2)c1 | -27% | x | u | -24%
CC(=O)Nc1cc(NC(C)=O)cc(C(=O)N2CCCC3CCCCC32)c1 (stereo unspecified) | u | 31% | -10% | 12%
COc1ccc(N2CCN(C(=O)CCS(=O)(=O)c3ccc4c(c3)NC(=O)C(C)S4)CC2)cc1 (stereo unspecified) | 8% | u | 9.3µM* | u
Cc1[nH]c2ccc(Br)cc2c(=O)c1CN1CCCCCC1 | 0% | 10µM* | 64% | -21%
COc1ccccc1OCC(=O)NCC1CCCN(Cc2cnn(C)c2C)C1 (stereo unspecified) | -10% | 6% | -21% | 34%
O=C(Nc1nc(-c2cccs2)cs1)c1ccc(S(=O)(=O)N2CCCCC2)cc1 | -6% | u | -7% | 18µM*
Cc1nc2ccc([N+](=O)[O-])cc2c(=O)n1Cc1ccc([N+](=O)[O-])cc1 | -2% | 15% | -17% | 5%
COc1cccc(N2CCN(c3ncnc4c3[nH]c3ccc(F)cc34)CC2C)c1 (stereo unspecified) | -22% | u | 138% | 1.6µM*
Cc1ccc(-c2nnc(NCc3ccccc3)c3ccccc23)cc1 | -2% | u | u | 11µM*
